SENP8 block-1: SENP8 protease inhibition. actives 1.2% (n = 330,000). AID 2540. purified SENP8, Z-RLRGG-aminoluciferin cleavage, luminescence. inhibition, % at 10 µM; in the data active = inhibition above about 50%
SENP8 block-2: SENP8 (human) protease inhibition; recombinant SENP8, Nedd8 substrate fluorescence; inhibition, % at 20 µM; actives 0.64% (n = 360,000); in the data active = inhibition mostly above about 40%, no sharp cut-off; inactive = mostly below about 27%
HSP90 refold inh: HSP90 refolding inhibition in rabbit reticulocyte lysate. AID 1789. actives 0.91% (n = 290,000). inhibition, % at 5.6 µM. luciferase refolding luminescence, 3 h;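 active = inhibition above the screen-wide mean plus 3 SD, computed separately per campaign, cut at about 16% in these data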;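 also: 0% = DMSO wells and 100% = 60 µM geldanamycin wells; inhibitors lower the luminescence because luciferase stays unfolded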
LGR2 antag: inhibitors of bursicon-induced Drosophila LGR2 receptor cAMP signaling | HEK293 LGR2, CRE-luciferase, bursicon-stimulated, 4 h | inhibition, % at 9.99 µM | actives 0.35% (n = 380,000) | AID 720647;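 active = drop in luminescence signal, shown as inhibition above about 50% in the replicate tests, limit read from the data, passing the limit was not always enough; inconclusive = probably only some replicates passing the limit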;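 also: agonist challenge used bursicon conditioned medium at about half maximal strength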
SENP6 inh: inhibitors of human SENP6 protease; inhibition, % at 10 µM; Recombinant SENP6 catalytic domain, aminoluciferin luminescence; actives 1.8% (n = 330,000); Q9GZR1;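 active = inhibition above about 50% at the single tested dose, limit read from the data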;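 also: plate controls were DMSO wells with enzyme for no effect and DMSO wells lacking enzyme for full effect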
SENP7 block: SENP7 protease inhibition. recombinant SENP7, Z-RLRGG-aminoluciferin luminescence, 40 min. inhibition, % at 5 µM. actives 1.5% (n = 330,000). AID 434973;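 active = inhibition above about 50% at the single test dose, limit read from the data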;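 also: plate controls were DMSO with enzyme for no effect and no enzyme buffer wells for full effect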
Target sequence (Q9BQF6 706-1050 limits assumed): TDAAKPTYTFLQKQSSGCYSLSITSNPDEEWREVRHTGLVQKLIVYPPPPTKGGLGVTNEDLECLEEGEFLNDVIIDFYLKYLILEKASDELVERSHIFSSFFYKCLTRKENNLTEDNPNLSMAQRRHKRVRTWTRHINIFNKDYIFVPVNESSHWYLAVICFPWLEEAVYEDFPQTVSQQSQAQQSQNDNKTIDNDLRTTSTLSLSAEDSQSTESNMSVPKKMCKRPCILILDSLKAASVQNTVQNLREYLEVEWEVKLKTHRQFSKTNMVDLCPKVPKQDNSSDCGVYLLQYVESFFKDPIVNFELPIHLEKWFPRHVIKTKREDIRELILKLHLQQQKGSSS
SENP8 conf: confirmation of human SENP8 protease inhibitors; inhibition, % at 12.5 µM; actives 40% (n = 6,200); Recombinant SENP8, Z-RLRGG-aminoluciferin luminescence, 60 min; AID 488912; shares compounds with SENP7 block;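 active = mean inhibition across replicates above about 50%, limit read from the data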
SENP6 conf: confirmation of human SENP6 protease inhibitors; shares compounds with SENP7 block; recombinant SENP6, Z-RLRGG-aminoluciferin luminescence; inhibition, % at 12.5 µM; actives 58% (n = 6,200)
SENP7 confirm: confirmation of human SENP7 protease inhibitors. shares compounds with SENP7 block. recombinant SENP7, Z-RLRGG-aminoluciferin luminescence, 40 min. inhibition, % at 12.5 µM. actives 69% (n = 6,200). AID 488917
Casp3 SENP sel: caspase-3 inhibition (SENP selectivity assay); shares compounds with SENP7 block; purified caspase-3, Z-DEVD-aminoluciferin luminescence, 60 min; inhibition, % at 12.5 µM; actives 60% (n = 6,200); AID 488918;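 active = mean inhibition above about 50%, limit read from the data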;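 also: plate controls were enzyme with DMSO for no effect and wells without caspase-3 for full effect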
Target sequence (P42574 28-227 limits assumed): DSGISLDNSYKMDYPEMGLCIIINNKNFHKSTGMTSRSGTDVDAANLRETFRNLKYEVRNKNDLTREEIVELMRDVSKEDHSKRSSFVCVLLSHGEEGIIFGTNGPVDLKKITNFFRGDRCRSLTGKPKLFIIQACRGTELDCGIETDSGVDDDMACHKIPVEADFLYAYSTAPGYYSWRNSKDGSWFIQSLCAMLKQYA
SENP luc ctr: luminescence interference (SENP counter-screen). shares compounds with SENP7 block. Pre-incubated SENP8/Z-RLRGG-aminoluciferin, luciferase luminescence interference. inhibition, % at 12.5 µM. actives 39% (n = 6,200). AID 488919;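 active = mean inhibition above about 50% when retested at one dose, limit read from the data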;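 also: plate controls were DMSO wells with completed reaction for no effect and substrate without enzyme for full effect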
The depositor's hits bear a star; u = inconclusive; x = no result given. A selection: hits, their analogues and other compounds. The true share with any hit is near 2.3%.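 The calls were made as follows, unless noted: active = mean inhibition above about 50% in the one-dose retest (limit read from the data); inactive = the rest.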

SMILES	SENP8 block-1	SENP8 block-2	HSP90 refold inh	LGR2 antag	SENP6 inh	SENP7 block	SENP8 conf	SENP6 conf	SENP7 confirm	Casp3 SENP sel	SENP luc ctr
Cc1nnc(SCC(=O)Nc2sccc2C#N)s1	3	-3	0	0	12	-5	x	x	x	x	x
O=C(N[C@H]1CC[C@@H](CCNC(=O)C2CC2)O[C@@H]1CO)c1ccccn1	x	x	x	-4	x	x	x	x	x	x	x
N#C/C(=C(/O)c1ccc(-c2cccc([N+](=O)[O-])c2)o1)c1nc2ccccc2s1	93*	-23	-5	-41	97*	25	13	26	18	4	9
O=C(COc1ccc(Cl)cc1)Nc1ccc(Cl)cn1	-9	32	-4	x	7	12	x	x	x	x	x
O=C1/C(=C/c2cccnc2)SC(=S)N1CC1CCCO1 (stereo not drawn)	-1	13	-1	x	3	6	x	x	x	x	x
COc1cc(CNC(=O)C2CC2)ccc1OCc1ccccc1	36	2	-2	-48	55*	48	43	40	78*	76*	39
COc1ccc(C(N)c2nccc3cc(OC)c(OC)cc23)cc1OC (stereo not drawn)	49	-83	13	x	75*	70*	-26	-13	-6	-9	-7
O=C(Nc1ccc2c(c1)OCO2)c1ccc(Cl)s1	62*	12	2	-26	76*	74*	-1	63*	88*	66*	64*
COc1ccc(-c2nc3ccc(C)cn3c2NCc2ccc3c(c2)OCO3)cc1	-12	-351	1	-18	-2	-4	x	x	x	x	x
CCC(=O)N[C@@H]1C=C[C@@H](CC(=O)OC)O[C@@H]1CO	x	x	x	2	x	x	x	x	x	x	x
CC(=O)Nc1ccc2oc(-c3cc(F)c(F)cc3Cl)nc2c1	40	-291	-1	x	-5	67*	21	21	10	39	25
O=C(Nc1nc2ccsc2c(=O)s1)c1ccc(F)cc1	94*	-83	5	-18	96*	100*	37	93*	47	56*	18
COc1cccc(/C=N/Nc2ccnc(=O)[nH]2)c1O	1	3	15	1	-8	-3	x	x	x	x	x
COc1ccc2c3c(n(C)c2c1)[C@H](CO)N(C(=O)c1ccncc1)CC31CCN(C(C)=O)CC1	x	x	x	11	x	x	x	x	x	x	x
Cn1c(N)c(C(=O)CCc2ccccc2)c(=O)n(C)c1=O	x	x	x	-73	x	x	x	x	x	x	x
Brc1ccc(OCc2nc3ccccc3[nH]2)cc1	56*	14	10	-53	62*	66*	49	46	85*	58*	11
CC(C)NC(=O)N(C)C[C@@H]1OCCCC[C@@H](C)Oc2ccc(NC(=O)Cc3ccccc3)cc2C(=O)N([C@@H](C)CO)C[C@H]1C	x	x	x	16	x	x	x	x	x	x	x
COc1cc(OC)c2c(c1)O/C(=C\c1ccccc1)C2=O	57*	-397	x	-47	68*	54*	72*	68*	83*	47	72*
COC(=O)c1ccc2c(c1)C(=O)/C(=C/c1ccc(O)cc1)O2	x	-300	4	-36	x	x	x	x	x	x	x
N#C/C(=C(/O)c1ccc([N+](=O)[O-])o1)c1nc2ccccc2[nH]1	39	33	0	12	66*	42	-2	-1	-4	-2	-4
CCCN(C)C[C@H]1OCc2ccccc2-c2ccccc2C(=O)N([C@@H](C)CO)C[C@H]1C	x	x	x	23	x	x	x	x	x	x	x
O=C(Nc1ccc2ccccc2c1)c1ccccc1F	82*	8	16	52*	86*	92*	64*	89*	98*	82*	88*
O=C(Nc1ccccc1)Nc1ncc([N+](=O)[O-])s1	97*	36	8	65*	99*	100*	98*	100*	102*	98*	98*
Cc1ccc(-n2c(C)cc(C3=NNC(=NC4CC4)SC3)c2C)cc1C	56*	1	6	-24	42	0	82*	84*	93*	74*	53*
COc1ccc2c(c1OC)C(=O)N(c1cccc(C)c1)C2	33	-16	-2	x	71*	59*	65*	64*	90*	84*	70*
SMILES	SENP8 block-1	SENP8 block-2	HSP90 refold inh	LGR2 antag	SENP6 inh	SENP7 block	SENP8 conf	SENP6 conf	SENP7 confirm	Casp3 SENP sel	SENP luc ctr
c1ccc(N2CC3CCc4ccccc4C3=N2)cc1 (stereo not drawn)	35	-384	-4	x	57*	59*	37	51*	72*	42	29
O=C(NCCc1ccccc1)c1ccc2nc(-c3ccco3)c(-c3ccco3)nc2c1	15	-295	4	x	13	2	x	x	x	x	x
O=C1NC(=S)S/C1=C\c1coc2ccc(O)cc2c1=O	60*	18	2	-6	81*	4	7	69*	44	37	74*
C[C@@H]1CN([C@@H](C)CO)C(=O)c2cc(NC(=O)Nc3ccc(F)cc3)ccc2O[C@@H](C)CCCCO[C@@H]1CN(C)C(=O)c1ccccc1	x	x	x	2	x	x	x	x	x	x	x
O=C(Nc1sc2c(c1C(=O)O)CCC2)c1ccc(F)cc1	81*	-84	-1	-13	87*	45	89*	90*	95*	91*	58*
COc1ccc(OC)c(/C=N/NC(=O)c2[nH]ncc2Br)c1	-7	-414	3	7	-32	4	x	x	x	x	x
O=[N+]([O-])c1cccc(/C=C/c2ccc3cccc(O)c3n2)c1	-9	28	2	2	13	22	x	x	x	x	x
Oc1ccc(-c2nc3ccccn3c2NCc2ccco2)cc1	5	-496	-2	x	56*	1	25	20	61*	48	44
O=C(Nc1ccccc1)C(=O)c1c[nH]c2ccccc12	89*	2	5	-9	93*	97*	86*	90*	100*	85*	38
CO[C@H](CN(C)C(=O)c1cc(Cl)cc(Cl)c1)[C@@H](C)CN(C(=O)Nc1ccc(F)cc1)[C@H](C)CO	x	x	x	-13	x	x	x	x	x	x	x
